Calls of active or inactive are those of the source. Unless noted, no rule for the calls is given here.
Tests used:
[1] = compounds binding Alexa647 anti-His antibody – biochemical, small-molecule microarray, 635 nm fluorescence, artefact control for SMM control protein annotation, primary screen (AID 1128); settings: higher = more signal;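 also: score merges feature fluorescence with signal-to-noise for each printed compound spot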
[2] = test system: Human papillomavirus type 1a E7 protein (residues 1-88); test: HPV1a E7 small-molecule binders, primary screen, biochemical, small-molecule microarray, residues 1-88, 635 nm (AID 1129); settings: small-molecule microarray binding, fluorescence 635 nm; higher = more signal
[3] = target: Focal adhesion kinase 1 (Homo sapiens) (UniProt Q05397); test: PTK2 protein binding on printed compound slides – biochemical, small-molecule microarray, 635/667 nm fluorescence, BSA, DTT, primary screen (AID 1130); settings: 635 nm fluorescence, higher = more signal;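 also: composite of spot emission at 667 nm and signal to noise over triplicate slides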
[4] = test system: Fibrinogen (Alexa647-labelled); test: Alexa647-fibrinogen binding to printed small molecules – biochemical, small-molecule microarray, 635/667 nm fluorescence, artefact control for SMM control-protein annotation, profiling panel (AID 1131); settings: fibrinogen-A647 binding fluorescence, higher = more signal;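 also: z-score merges 667 nm fluorescence with per-spot signal-to-noise over triplicate slides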
[5] = target: Follistatin (Homo sapiens) (UniProt P19883); test: FST protein binding to printed compounds – biochemical, small-molecule microarray, 635/667 nm fluorescence, primary screen (AID 1132); settings: 635 nm fluorescence, higher = more signal
[6] = target: Fibroblast growth factor 2 (Homo sapiens) (UniProt P09038); test: basic fibroblast growth factor binding to printed compounds – biochemical, small-molecule microarray, 635/667 nm fluorescence, primary screen (AID 1133); settings: FGF2, fluorescence 635/667, higher = more signal
[7] = JC-1 mitochondrial potential readout, lung cancer cells – cell-based, A549, JC-1 fluorescence, basal, 24 h, 100 nL, profiling panel (AID 1138); settings: higher = more signal;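 also: A549 lung adenocarcinoma cells under basal conditions with no added stimulus; test concentration not given here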
Lefty1 = Lefty1 protein binding to printed compounds – biochemical, small-molecule microarray, 635/667 nm fluorescence, primary screen (AID 1139); settings: fluorescence 635/667, higher = more signal
[8] = test system: wheat germ agglutinin (Triticum aestivum), Alexa647-labelled; test: Alexa647-WGA lectin binding to printed small molecules – biochemical, small-molecule microarray, 635/667 nm fluorescence, artefact control for SMM control-protein annotation, profiling panel (AID 1140); settings: WGA-A647 binding, 635 nm fluorescence, higher = more signal;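 also: score merges 667 nm feature emission with signal to noise over triplicate slides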
[9] = target: Luciferin 4-monooxygenase (Photinus pyralis) (UniProt P08659); test: inhibition of purified Photinus pyralis luciferase – biochemical, luminescence, purified enzyme, 2006 set, primary screen (AID 1141); settings: purified firefly luciferase, SteadyGlo luminescence, 30 min; higher = more signal, called active from +8 up or from −8 down;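 also: cell-free assay with purified firefly luciferase at 100 ng per well in PBS; test concentration not given here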
[10] = test system: Wnt5a (protein binding on small-molecule microarray); test: small molecules binding Wnt5a protein – biophysical, small-molecule microarray, 635/667 nm fluorescence, primary screen (AID 1142); settings: 635 nm fluorescence, higher = more signal;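 also: fluorescence read at 667 nm with signal to noise per printed feature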
[11] = ATP-based viability of Huh7 replicon cells – cell-based, CellTiter-Glo luminescence, basal, 48 h, cytotoxicity control for HCV replication inhibitor project, primary screen (AID 1143); settings: higher = more signal, called active from +8 up or from −8 down;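 also: Huh7 hepatoma cells carrying a hepatitis C replication reporter with no stimulus; test concentration not given here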
[12] = Pseudomonas biofilm growth suppression – PAO1 strain, BacTiter-Glo luminescence, LB-PBS, primary screen (AID 1144); settings: P. aeruginosa PAO1 biofilm, 12 h, higher = more signal
[13] = basal CRE-LacZ reporter activity in PC12 – cell-based, unstimulated, primary screen (AID 1145); settings: no forskolin, luminescence, 4.5 h, higher = more signal, called active from +8 up or from −8 down
[14] = forskolin-driven CRE-LacZ activity in PC12 – cell-based, CRE-LacZ reporter, forskolin-stimulated, primary screen (AID 1146); settings: luminescence, 4.5 h, higher = more signal, called active from +8 up or from −8 down;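 also: PC12 cells with 6xCRE LacZ reporter stimulated by forskolin 10 µM; beta-galactosidase reporter signal reflecting CREB driven transcription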
[15] = target: Streptavidin (Streptomyces avidinii) (UniProt P22629); test: compounds binding control protein streptavidin – biophysical, small-molecule microarray, 635/667 nm fluorescence, artefact control for SMM compound annotation, primary screen (AID 1147); settings: higher = more signal;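 also: signal reflects streptavidin binding to arrayed compounds as a control protein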
[16] = probe aInhba binding on compound microarray – biochemical, small-molecule microarray, 635/667 nm fluorescence, primary screen (AID 1148); settings: higher = more signal;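 also: score merges 667nm spot fluorescence with signal-to-noise for antibody binding to printed compounds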
Torsin-1A (Homo sapiens) [17] = target: Torsin-1A (Homo sapiens) (UniProt O14656); test: TOR1A wild-type binding on microarray – cell lysate, small-molecule microarray, lysate, 635/667 nm, primary screen (AID 1149); settings: COS7 hTOR1A-WT lysate, 635 nm fluorescence, higher = more signal
Torsin-1A (Homo sapiens) [18] = target: Torsin-1A (Homo sapiens) (UniProt O14656); test: torsin A mutant lysate binding on microarrays – cell lysate, small-molecule microarray, COS7 lysate, 635/667 nm fluorescence, primary screen (AID 1150); settings: COS7 hTOR1A mutant lysate, 635 nm fluorescence, higher = more signal;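 also: score pools 667 nm emission and signal to noise measuring lysate protein binding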
[19] = test system: Sonic hedgehog protein (Shh); test: Sonic hedgehog microarray binding compounds – biochemical, small-molecule microarray, 635/667 nm fluorescence, primary screen (AID 1151); settings: 635 nm fluorescence, higher = more signal;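 also: Shh protein binding to compounds spotted on small-molecule microarray slides; score combines spot fluorescence intensity with signal-to-noise across triplicate slides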

Streptavidin (Streptomyces avidinii), sequence (P22629 whole entry, looked up): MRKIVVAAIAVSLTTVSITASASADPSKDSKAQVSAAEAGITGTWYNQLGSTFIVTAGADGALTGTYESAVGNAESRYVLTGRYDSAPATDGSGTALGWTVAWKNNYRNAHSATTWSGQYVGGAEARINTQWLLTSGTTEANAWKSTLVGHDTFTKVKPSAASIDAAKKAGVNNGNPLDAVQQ
Torsin-1A (Homo sapiens), sequence (O14656 whole entry, looked up): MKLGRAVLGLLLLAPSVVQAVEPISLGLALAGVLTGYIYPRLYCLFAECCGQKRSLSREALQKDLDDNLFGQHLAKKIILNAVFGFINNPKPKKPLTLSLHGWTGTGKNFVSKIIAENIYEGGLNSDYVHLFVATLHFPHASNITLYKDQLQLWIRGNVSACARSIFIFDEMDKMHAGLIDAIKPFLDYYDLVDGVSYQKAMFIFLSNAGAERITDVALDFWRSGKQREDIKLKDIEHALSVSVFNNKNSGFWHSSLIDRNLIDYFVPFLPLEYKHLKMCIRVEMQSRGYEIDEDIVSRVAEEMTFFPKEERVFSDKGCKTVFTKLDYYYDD
Focal adhesion kinase 1 (Homo sapiens), sequence (Q05397 whole entry, looked up): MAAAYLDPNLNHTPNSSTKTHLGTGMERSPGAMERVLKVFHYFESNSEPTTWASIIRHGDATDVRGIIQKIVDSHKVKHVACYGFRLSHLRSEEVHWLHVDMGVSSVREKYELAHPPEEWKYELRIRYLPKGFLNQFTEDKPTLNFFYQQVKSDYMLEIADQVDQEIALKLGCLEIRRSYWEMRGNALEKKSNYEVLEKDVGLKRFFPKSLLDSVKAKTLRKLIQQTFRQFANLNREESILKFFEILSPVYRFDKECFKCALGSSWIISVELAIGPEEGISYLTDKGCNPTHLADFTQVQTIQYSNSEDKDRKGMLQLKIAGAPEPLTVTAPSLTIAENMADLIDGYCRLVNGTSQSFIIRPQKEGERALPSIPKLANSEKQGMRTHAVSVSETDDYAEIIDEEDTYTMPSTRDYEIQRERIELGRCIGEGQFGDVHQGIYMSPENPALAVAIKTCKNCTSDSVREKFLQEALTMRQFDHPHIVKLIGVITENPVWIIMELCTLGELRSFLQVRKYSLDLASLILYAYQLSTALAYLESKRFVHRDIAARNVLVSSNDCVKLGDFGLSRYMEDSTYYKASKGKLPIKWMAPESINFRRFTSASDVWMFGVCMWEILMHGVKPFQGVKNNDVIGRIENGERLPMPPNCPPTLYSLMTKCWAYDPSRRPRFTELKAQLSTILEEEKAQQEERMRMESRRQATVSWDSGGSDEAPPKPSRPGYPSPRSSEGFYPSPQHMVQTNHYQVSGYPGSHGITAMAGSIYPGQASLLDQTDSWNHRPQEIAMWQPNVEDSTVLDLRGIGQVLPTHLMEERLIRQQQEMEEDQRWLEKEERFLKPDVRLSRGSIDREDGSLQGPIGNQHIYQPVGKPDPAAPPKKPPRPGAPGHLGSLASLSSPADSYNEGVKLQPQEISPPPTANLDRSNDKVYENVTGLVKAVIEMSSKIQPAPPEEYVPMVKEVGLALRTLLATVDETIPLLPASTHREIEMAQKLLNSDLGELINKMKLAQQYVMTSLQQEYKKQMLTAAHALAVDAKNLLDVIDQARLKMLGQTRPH
Luciferin 4-monooxygenase (Photinus pyralis), sequence (P08659 whole entry, looked up): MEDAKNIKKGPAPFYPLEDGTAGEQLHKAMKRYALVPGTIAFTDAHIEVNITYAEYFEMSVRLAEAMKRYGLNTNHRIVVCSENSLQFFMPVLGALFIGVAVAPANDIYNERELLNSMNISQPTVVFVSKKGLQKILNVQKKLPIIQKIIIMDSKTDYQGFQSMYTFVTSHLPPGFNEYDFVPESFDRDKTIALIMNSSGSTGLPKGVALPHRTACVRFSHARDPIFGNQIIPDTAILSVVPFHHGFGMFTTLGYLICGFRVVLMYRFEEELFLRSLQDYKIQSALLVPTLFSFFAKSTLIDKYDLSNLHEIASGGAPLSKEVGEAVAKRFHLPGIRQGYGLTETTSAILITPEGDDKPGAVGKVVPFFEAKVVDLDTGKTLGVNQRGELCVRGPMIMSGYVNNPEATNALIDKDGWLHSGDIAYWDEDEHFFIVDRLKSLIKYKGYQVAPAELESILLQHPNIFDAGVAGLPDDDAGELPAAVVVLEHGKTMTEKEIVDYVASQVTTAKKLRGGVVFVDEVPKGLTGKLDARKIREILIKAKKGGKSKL
Fibroblast growth factor 2 (Homo sapiens), sequence (P09038 whole entry, looked up): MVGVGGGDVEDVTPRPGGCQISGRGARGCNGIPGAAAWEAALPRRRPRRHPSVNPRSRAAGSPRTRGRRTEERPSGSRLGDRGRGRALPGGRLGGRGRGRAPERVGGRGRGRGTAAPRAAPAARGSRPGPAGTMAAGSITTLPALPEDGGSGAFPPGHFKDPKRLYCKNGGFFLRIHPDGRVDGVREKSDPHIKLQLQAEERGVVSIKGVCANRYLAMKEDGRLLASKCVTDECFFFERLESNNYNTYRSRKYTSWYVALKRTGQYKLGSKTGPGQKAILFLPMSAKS
Follistatin (Homo sapiens), sequence (P19883 whole entry, looked up): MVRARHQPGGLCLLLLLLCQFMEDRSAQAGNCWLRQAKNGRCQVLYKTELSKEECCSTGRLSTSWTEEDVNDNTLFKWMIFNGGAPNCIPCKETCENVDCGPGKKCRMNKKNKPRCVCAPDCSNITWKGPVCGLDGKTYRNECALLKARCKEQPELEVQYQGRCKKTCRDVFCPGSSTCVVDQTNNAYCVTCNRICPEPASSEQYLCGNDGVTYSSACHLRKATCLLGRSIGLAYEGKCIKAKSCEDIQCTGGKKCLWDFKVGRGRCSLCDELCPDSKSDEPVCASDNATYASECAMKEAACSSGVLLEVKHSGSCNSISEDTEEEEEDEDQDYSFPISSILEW

Compound	composite z-score [1]	composite z-score [2]	composite z-score [3]	composite z-score [4]	composite z-score [5]	composite z-score [6]	z-score [7]	composite z-score (Lefty1)	composite z-score [8]	z-score [9]	composite z-score [10]	z-score [11]	z-score [12]	z-score [13]	z-score [14]	composite z-score [15]	composite z-score [16]	composite z-score (Torsin-1A (Homo sapiens) [17])	composite z-score (Torsin-1A (Homo sapiens) [18])	composite z-score [19]
O=C1[C@H]2[C@H]3[C@H](O)[C@H](O)CC(=NO[C@@H]4O[C@H](CO)[C@@H](O)[C@H](O)[C@H]4O)[C@@H]3CC[C@H]2C(=O)N1Cc1ccccc1	-0.58	-0.623	0.593	-0.247	-0.303	0.16	0.129	0.289	-0.0706	0.4 (inactive)	-0.0389	-0.435 (inactive)	0.0971 (inactive)	-0.929 (inactive)	0.488 (inactive)	-0.561	0.0925	-0.333	0.409	-0.37
Cn1c(=O)n2n(c1=O)[C@H]1[C@H](O)[C@@H]3O[C@@H]3C(=NOC[C@@H](O)COCc3ccco3)[C@H]1CC2	-0.272	0.722	0.0225	0.617	0.357	0.468	0.596	0.777	-0.0253	-0.508 (inactive)	0.0562	-0.0843 (inactive)	0.0712 (inactive)	0.248 (inactive)	0.496 (inactive)	0.548	0.0345	0.547	0.266	0.582
O=C(NN=C1C[C@@H](O)[C@@H](O)[C@@H]2[C@@H]3C(=O)N(c4ccc(F)cc4F)C(=O)[C@@H]3CC[C@@H]12)OCc1ccccc1	0.419	0.117	-0.179	0.723	0.385	-0.191	-0.281	0.341	0.336	0.894 (inactive)	-0.132	0.375 (inactive)	1.21 (inactive)	0.16 (inactive)	0.829 (inactive)	0.98	-0.128	0.871	0.464	-0.33
CC(=O)OC[C@H]1O[C@@H](ON=C[C@@H](C)[C@H](OCc2ccccc2)C(C)C)[C@H](OC(C)=O)[C@@H](OC(C)=O)[C@@H]1OC(C)=O	0.133	-0.19	-0.0838	-0.562	-1	0.225	1.32	-0.207	-0.0716	0.0242 (inactive)	0.235	0.558 (inactive)	-0.379 (inactive)	2.19 (inactive)	0.1 (inactive)	-0.173	0.157	1.68	0.958	-0.925
CC(C)[Si]1(C(C)C)O[C@@H](c2ccccc2)c2cc(C3CC3)nc(-c3ccccc3)c21	-0.829	-0.466	-0.925	0.412	-0.165	-0.246	-0.271	-0.198	0.105	-0.471 (inactive)	-0.0654	0.414 (inactive)	-0.134 (inactive)	-0.258 (inactive)	-0.541 (inactive)	0.0887	-0.207	-1	-0.124	0.397
O=C1C[C@@H](O)[C@@H](O)[C@@H]2[C@@H]3C(=O)N(C4CCCCC4)C(=O)[C@@H]3CC[C@H]12	0.335	0.949	0.329	0.583	0.525	0.521	-0.338	0.422	0.103	-0.163 (inactive)	0.0832	0.406 (inactive)	-0.653 (inactive)	-0.0258 (inactive)	-0.444 (inactive)	0.0447	-0.128	0.296	0.585	-0.0419
O=C1[C@H]2[C@H]3[C@H](O)[C@H](O)CC(=NOCc4ccccc4)[C@H]3CC[C@H]2C(=O)N1c1cccc(Oc2ccccc2)c1	0.623	1.09	0.333	0.796	0.663	1.23	0.12	0.772	0.623	0.549 (inactive)	0.242	-2.26 (inactive)	0.768 (inactive)	-0.384 (inactive)	-0.271 (inactive)	0.293	0.0108	0.294	0.363	1.24
CCOC(=O)[C@H](Cc1ccccc1)NC(=O)CCC1CC(OC(=O)NCc2ccc3c(c2)OCO3)CC2(CCCC(COC(=O)NCc3ccccc3)O2)O1 (stereo not given in full)	1	1.12	-0.108	0.347	0.725	0.69	1.64	0.688	0.335	0.66 (inactive)	0.0594	-0.256 (inactive)	-0.971 (inactive)	-0.155 (inactive)	0.807 (inactive)	1.13	-0.168	0.0156	0.28	0.944
COCCNC(=O)OCC1CCCC2(CC(OC(=O)NCCc3ccc(F)cc3)CC(CCC(=O)N[C@@H](C)C(=O)OC)O2)O1 (stereo not given in full)	1	1.12	0.104	0.895	1.26	1.18	1.28	0.969	0.618	0.349 (inactive)	0.156	-0.126 (inactive)	0.252 (inactive)	0.374 (inactive)	-0.448 (inactive)	0.753	-0.128	0.267	-0.0343	1.09
O=C1C2C=CC(C(O)c3ccc([N+](=O)[O-])cc3)N(Nc3ccc([N+](=O)[O-])cc3)C2C(=O)N1c1ccccc1 (stereo not given)	0.953	1.24	0.719	0.952	-0.0127	-0.519	-1.95	-0.139	1.37	0.319 (inactive)	0.71	0.301 (inactive)	-0.328 (inactive)	-0.228 (inactive)	0.554 (inactive)	0.903	0.154	0.128	0.726	-0.114

Reference: PubChem BioAssay
